# Laboratory results from the supplement of paper PMC6555819.
# Key:
# Experiment in all cases: PBM binding z-score (relative to random genomic background probes); higher = stronger binding; sequences stand for … in GC…GCGATTGACAGCGTAGAATGAAGG
# [1] = tested on: FXR:RXRa (NR concentration 270 nM, RXRa partner concentration 90 nM)
# How it was run: (§1)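 On custom Agilent 4×180K arrays, double-stranded probes with 34-nt variable regions carried direct-repeat seeds, single-nucleotide variants, half-site ablations or random human genomic background. Ligand-free nuclear receptor dimers were applied for 1 h, and binding was read with antibodies against each partner (one per run). Binding z-scores come from regression-normalized fluorescence, with the random background probes as reference.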
# [2] = tested on: LXRa:RXRa (NR concentration 270 nM, RXRa partner concentration 90 nM)
# How it was run: as §1
# [3] = tested on: LXRa homodimer (NR concentration 270 nM)
# How it was run: as §1
# [4] = tested on: LXRb:RXRa (NR concentration 270 nM, RXRa partner concentration 90 nM)
# How it was run: as §1
# [5] = tested on: LXRb homodimer (NR concentration 270 nM)
# How it was run: as §1
# [6] = tested on: PPARa:RXRa (NR concentration 270 nM, RXRa partner concentration 90 nM)
# How it was run: as §1
# [7] = tested on: PPARg:RXRa (NR concentration 180 nM, RXRa partner concentration 90 nM)
# How it was run: as §1
# [8] = tested on: PPARg:RXRa 270nM:90nM, anti-RXR (NR concentration 270 nM, RXRa partner concentration 90 nM)
# How it was run: as §1
# [9] = tested on: PPARg:RXRa 30nM:10nM, anti-RXR (NR concentration 30 nM, RXRa partner concentration 10 nM)
# How it was run: as §1
# [10] = tested on: PPARg:RXRa 90nM:30nM, anti-RXR (NR concentration 90 nM, RXRa partner concentration 30 nM)
# How it was run: as §1
Sequence,PBM binding z-score [1],PBM binding z-score [2],PBM binding z-score [3],PBM binding z-score [4],PBM binding z-score [5],PBM binding z-score [6],PBM binding z-score [7],PBM binding z-score [8],PBM binding z-score [9],PBM binding z-score [10]
ACTAGTTAGTCAGCTGAGGTCACACACAATTCGG,2.63,3.5,2.52,3.72,0.931,3.87,1.72,1.98,0.769,1.49
CCTACTGGGCCAAGAAGGTCATTGATGCCGATAA,1.94,2.35,0.897,2.47,-0.675,3.5,2.17,2.94,0.664,1.87
CAAACTAAGTCACAGAGGTCAAAGTCCGTGCGTA,5.08,5.61,5.8,5.22,2.02,5.18,3.74,4.78,2.63,4.18
CCAGAGAGGTGAGAAGGTAACTCAGCCTCGATTA,0.595,0.597,-0.207,1.02,-0.739,2.17,0.83,1.36,0.216,0.457
TCTTGTAGATTAAAGGTTAAGAAAGCCGAAGCCT,1.25,1.98,0.568,1.82,0.134,3.56,5.78,6.6,6.85,7.33
TCTAATAGTTGATTAGGGCAACCGAAACAGCGGA,-0.0644,0.461,-0.078,0.136,-0.225,1.23,0.375,1.85,3.3,2.53
CGAACTAGGTCAGAACAGGACAGTGAGGGATGAT,1.59,0.807,-0.0765,0.315,-0.376,2.96,5.04,4.45,1.74,3.43
CGAACTAGGTCATAACAGGACAGTGAAGGATGAT,3.19,4.15,0.43,1.95,0.0725,4.26,6.94,6.14,3.52,5.3
AATACACGGTCACTAGGCCAGAGTAGGTACGAAT,0.614,1.45,1.32,0.203,0.449,0.827,2.67,1.74,0.885,1.15
GCAGACAGGCGAAACGCAGGTAACTCAGGGTGGC,-0.64,-0.615,-0.761,-1,-1.38,-0.682,0.297,-0.871,-0.326,-0.791
CGAAGTAGGTCAGAACAGGACAGTGAAGGATGAT,1.72,1.2,-0.0962,0.449,0.019,3.32,5.69,4.81,2.22,4.14
TCTATTAGTTGAAGGGCAGCCGACGAGTCCGTTT,0.906,0.864,0.0935,0.623,0.323,0.856,-0.213,1.78,3.64,2.81
ACTAGTAGGCCAAGTTTGGGTCACTCAAACAAAG,0.368,0.0962,-0.261,0.884,-0.17,2.34,2.17,2.27,0.504,1.13
CGTCCAAGTTCATAGGAGGTCAGTGAAGACAGAT,5.25,6.43,3.8,4.3,0.586,3.83,1.6,2.43,0.744,1.47
CTCGAAAGATCGTGCTCAGGTGAGTATACCAAAC,-0.102,-0.388,-0.396,-0.276,-0.402,-0.384,-0.161,-0.399,-0.236,-0.424
TAGCCTAGGTCGTTGGGCCAGTATAGTACGCATC,0.234,-0.0129,-0.222,0.178,-0.371,0.544,0.271,0.0972,-0.401,-0.153
ACAGACAGGTGATGAACGTAACTCAGGCTATCAT,-0.0915,-0.174,0.0611,-0.231,-0.49,-0.156,0.922,-0.0111,0.477,-0.194
TCGAGTAGGTTACCAAAGGGGCATTCAGCTTTCT,0.363,3.05,-0.577,1.61,-0.557,1.41,0.576,1.33,0.963,1.22
TCTATTAGTTGAAGGGCAACAGACGAGTCCGTTT,0.85,0.613,0.367,0.805,0.326,0.993,0.441,2.09,3.73,2.9

Sequence,PBM binding z-score [1],PBM binding z-score [2],PBM binding z-score [3],PBM binding z-score [4],PBM binding z-score [5],PBM binding z-score [6],PBM binding z-score [7],PBM binding z-score [8],PBM binding z-score [9],PBM binding z-score [10]
CCGACTGTGGCAAGGTTACCATAACGCACAGCCA,0.166,0.546,-0.172,0.46,-0.922,1.07,1.1,0.984,-0.132,0.352
TCATATAGGTAAGCAGGTGAAAGTCCGTAAGTTA,0.125,0.178,-0.0439,0.39,-0.523,1.74,2.16,3.14,3.46,3.36
TAGCCTAGGTCATTCGGGGGCCAGTATAGAAAGC,5.41,4.7,1.38,5.3,9.24,4.26,3.69,4.12,1.38,3.17
CGTTCAAGGTCAATGCTAGGTCAGTGAAAGCATT,7.47,5.78,2.89,4.36,1.24,5.27,4.81,5.15,1.88,3.91
TGTTAAAGTTCAAAGGTAACGTAAGTATCCACAC,6.98,6.1,5.38,4.53,2.3,5.47,7.2,6.84,4.03,6.36
CAGCCTACGTCAGGGCCAGTATAGGAGGAACGTT,-0.299,-0.664,-0.318,-0.547,-1.11,-0.518,0.171,-0.999,-0.483,-0.832
AGAACGAGGGCAATGAGTTGATACCACGGGTGGC,0.296,0.211,-0.493,-0.174,-0.279,1.36,1.5,0.94,-0.0193,0.369
TCTCGGCGGACACGAAGGTCAGAGCTTTCCAGAG,0.592,0.668,0.198,0.454,-1.37,1.5,0.0295,1.04,1.16,1.08
CAAACTAGATCAAGGTCAAAGTCGGTTTGTGCCA,4.53,4.46,3.64,3.65,0.973,4.54,3.63,3.99,1.31,2.91
CCTAGCATGCCAATCTGGGTCACTCAAGGCTTGA,0.636,1.12,-0.371,0.998,-0.652,3.3,2.23,2.25,-0.035,1.26
TCTGCTAGGTCAACGATGGTTAGCTAATCTGCTA,3.1,2.08,-0.301,1.46,-0.085,3.09,2.34,3.09,1.82,2.54
ATCTCTAGGTAATCAAGTTCAGTGAATGCCGAAC,0.473,1.01,1.61,0.658,0.711,1.01,0.317,1.19,0.611,1.19
CCGACTGGGGCAAAGGTAACCATACTCAGTACGA,0.167,0.164,-0.55,0.446,-1.32,4.5,8.83,7.71,7.84,8.13
ATCTCTCGGTAAAGTTCAGTGAAAGATCGATAGA,1.03,1.46,1.39,1.3,1.34,1.6,1.08,2.68,1.12,2.32
GCGACTGGGGCATCAGCAGGTGACCATAACTTAA,-0.501,-0.679,-0.385,0.223,-1.22,0.831,0.922,0.832,-0.507,-0.0151
CGTCCAAGGTCAGAGAGGTCAATGAATGCCGAGT,6.53,5.92,4.51,5.64,0.884,5.36,3.79,4.67,1.52,3.58
ACTTTTAGTTGAGACGAGGGCAACCGATAGGTTG,0.762,0.517,-0.32,0.176,0.689,0.546,0.448,0.362,0.289,0.332
GGAACGAAGGCAAAGTTGATAGCATCTGTCGACG,-0.685,-0.726,-0.64,-0.769,-1.04,1.16,2.69,4.58,2.36,4.01
CAAACTAGGTCACCGGAAGGTCAAAGTACGCATG,6.81,6.23,5.23,5.83,1.75,6.36,9.91,8.16,6.57,7.9
